Molecules are shown by their SMILES. The panel holds about 83,000 compounds, 20% with a hit somewhere; the sample as a whole holds those more often.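 The test compound was applied at a single concentration to cells in 96-well plates for 48 hours, and percent growth was recorded.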 Unmarked numbers belong to inactive results. The calls were made as follows: active = growth percent below 10; inactive = the rest.

For this assay, the system named is OVCAR-5 ovarian. Nature of the assay: NCI-60 one-dose screen, 48 h (100 = growth as untreated, 0 = no growth, -100 = all killed). Particulars: 10 µM unless noted.
For `O=C(CCl)Oc1ccc([N+](=O)[O-])cc1`, the growth is 107%.
To `Clc1cccc(Cl)c1CSc1nc2ccccc2n2cccc12` belongs 106%.
For `Cc1cccnc1NC1OC(=O)c2ccccc21` (stereo not drawn) the value was 106%; for `COc1cc(OC)c(NC(=O)C(Sc2nc(C)cc(C)c2C#N)c2ccccc2)cc1Cl` (stereo not drawn), 106%; for `COc1ccc(/C=N/NC(=O)COCC(=O)N/N=C/c2ccc(OC)cc2)cc1`, 108%.
With `Nc1ccccc1SC1CC(=O)N(c2ccc(Cl)c(Cl)c2)C1=O` (stereo not drawn), the growth was 104%.
For `CC(C)c1ccccc1NC(=O)N1CCC(C(C)C)CC1` the value was 117%.
For `FC(F)(F)c1cc(NC2=NCCN=C(Nc3cc(C(F)(F)F)cc(C(F)(F)F)c3)SS2)cc(C(F)(F)F)c1` the value was 102%.
For `CC(CCC#N)(CCC#N)C(=O)c1ccccc1`, the growth was 109%.
To `CCCCCCCCNC(=O)C(C)C` belongs 97.9%.
For `CCCCCCCCCCCCCCCCCC(=O)NCCNC(=O)CCCCCCCCCCCCCCCCC` the value was 94.8%.
To `C=CCC(OC(C)=O)c1ccc(C(C)C)cc1` (stereo not drawn) belongs 109%.
`CC(=O)c1cc(O)ccc1O`: the growth is 99.9%.
To `CCCNS(=O)(=O)c1ccc(Cl)cc1` belongs 110%; to `S=c1nc(-c2ccccn2)c(-c2ccccn2)n[nH]1`, 111%; to `CCOc1ccc(C(=O)NCC(C)C)cc1`, 105%.
For the molecule `O=C(O)c1cccc(-n2ncc(Cl)c(Cl)c2=O)c1`, the growth is 106%.
For `Cn1/c(=N\N=C\c2ccccc2OCCO)sc2ccccc21` the value was 104%; for `Clc1ccc(-c2noc(/C=C\c3ccccc3)n2)cc1`, 99.6%.
In the case of `CC(=O)Nc1ncc(S(=O)(=O)c2ccc([N+](=O)[O-])cc2)s1`, the growth was 109%.
Turning to `CC(=O)NCNC(C)=O`, the growth is 105%.
For `CCOC(=O)c1ccc(C(C)(C)C)cc1` the value was 106%; for `NC(=S)N/N=C/c1ccc(Cl)cc1`, 108%; for `Cc1ccc(NC(=O)c2ccccc2Cl)cc1`, 99.1%.
To `C=CCC(OC(C)=O)c1ccc(OC)c(OC)c1` (stereo not drawn) belongs 113%; to `Oc1ccc(N=Cc2ccc(OCc3ccccc3)cc2)cc1`, 111%.
To `COc1nc(Nc2cccc(C(F)(F)F)c2)nc(OC)n1` belongs 116%; to `C=C1SC(=Nc2c(C)cccc2C)N(c2nc(Cl)nc(Cl)n2)C12CCCCC2`, 118%.
Take `O=C(CCl)Nc1ccccc1SCc1cc(Cl)cc2c1OCOC2`: the growth was 101%.
To `Cc1c(-c2ccc(C3CCCCC3)cc2)nc2ccc(F)cc2c1C(=O)O` belongs 76.7%.
To `C[n+]1cc2cc3c(cc2c2ccccc21)OCO3` belongs 74%.
For `CCCC(=O)CC(=O)c1ccccc1` the value was 101%; for `O=C(O)Cc1ccc(Cl)cc1`, 111%; for `CC(C)(CC(=O)O)CC(=O)O`, 99.5%.
Take `CCOC(=O)C(C#N)=C1CCN(C)CC1`: the growth was 111%.
To `O=C1NC(=O)C(c2ccccc2)O1` (stereo not drawn) belongs 106%; to `COC1OC(COC(C)=O)C(OC(C)=O)C(OC(C)=O)C1OC(C)=O` (stereo not drawn), 93%.
For `C#CCSc1nnnn1-c1ccccc1` the value was 92%.
